# An excerpt weighted towards active compounds, which were near 1.5% of everything screened.
# AID504770 = E. coli YBA685 growth inhibition, screen for V. cholerae RctB inhibitors; E. coli YBA685 rctB-dependent plasmid, OD600 growth, 3 h; stronger effect = lower value; z-score (test concentration not listed); actives 0.27% (n = 130,000); AID 504770; in the data active = z-score below about -2, passing the limit was not always enough
# MenB inh = inhibitors of Mycobacterium tuberculosis MenB enzyme. P9WNP5. MenB enzyme assay, absorbance read-out. inhibition, % (test concentration not listed). actives 0.43% (n = 100,000). AID 540299; in the data active = inhibition above about 21%, passing the limit was not always enough
# Target sequence (P9WNP5 whole entry, looked up): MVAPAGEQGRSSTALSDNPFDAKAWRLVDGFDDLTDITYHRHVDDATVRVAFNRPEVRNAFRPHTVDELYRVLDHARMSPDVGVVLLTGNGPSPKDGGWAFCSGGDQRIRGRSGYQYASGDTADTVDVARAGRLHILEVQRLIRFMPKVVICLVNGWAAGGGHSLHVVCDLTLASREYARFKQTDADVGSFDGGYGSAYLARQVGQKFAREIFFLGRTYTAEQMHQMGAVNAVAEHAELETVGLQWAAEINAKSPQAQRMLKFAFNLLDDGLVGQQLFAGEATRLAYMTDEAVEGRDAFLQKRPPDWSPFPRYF
# Mtb MbtI inh = blocks the Mycobacterium tuberculosis siderophore enzyme MbtI | P9WFX0 | purified MbtI enzyme, fluorescence intensity read-out | inhibition, % (concentration not given with the values) | actives 0.89% (n = 100,000); in the data active = inhibition mostly above about 56%, no sharp cut-off; inactive = mostly below about 77%
# PV pol inh = poliovirus RNA polymerase inhibition; actives 0.66% (n = 150,000); poliovirus polymerase elongation, fluorescence polarization; stronger effect = lower value; % elongation, % (compound at 16.7 µg/mL); P03300; in the data active = % elongation below about 90%
# Hits are given with their value; - = inactive; . = no result given; ! = a repeat was not active.
SMILES,AID504770,MenB inh,Mtb MbtI inh,PV pol inh
CSc1nc(NC(C)C)nc(N(C)C(N)=O)n1,-,-,-,-
Cc1ccc(S(=O)(=O)NCCSc2cc(C(F)(F)F)nc3ccccc23)cc1,-,-,-,-
CCc1nc(Nc2ccc(F)c(Cl)c2)c2c3c(sc2n1)CCCC3,.,.,.,85.0
Cc1nc(-c2cccs2)sc1-c1ccn[nH]1,-,.,.,.
CC(C)NS(=O)(=O)c1ccc(OCC(=O)NCc2ccco2)cc1,-,.,-,.
COc1cccc(N2C(=O)CN=C2Nc2nc(C)cc(C)n2)c1,-,-,.,-
CC(=O)N1CCN(c2ccc(N)cc2)CC1,-,30,.,-
O=C(CC1C(=O)Sc2[nH]c(=O)sc21)c1ccc(F)cc1 (stereo not given),-,59,85,-
N#Cc1c(N)cc(N)nc1SCc1ccc(Cl)c(Cl)c1,-,-,-,-
CNC(=O)c1c(C)nc(SCC(=O)OCC(=O)Nc2ccc(C)c(C)c2)c(C#N)c1-c1ccco1,-,-,-,-
COc1cccc(C2CC(=O)NC(SC)=C2C#N)c1 (stereo not given),-,-,-,-
CCOC(=O)c1c(NC(=O)c2cc(CC)on2)sc(C)c1C,.,.,.,90.0
CSc1nc2c(=S)[nH]c(=S)[nH]c2s1,-,-,55,82
O=C(CC1(C(F)(F)F)OCCO1)Nc1ccc(S(=O)(=O)Nc2ncccn2)cc1,-,-,-,-
Cc1nc2nc(C(F)(F)F)[nH]c2cc1Br,-,-,70,-
CN(CC1COc2ccccc2O1)C(=O)NC12CC3CC(CC(C3)C1)C2 (stereo not given),-,-,-,-
Cc1ccc2nc(-c3ccc(NC(=O)CCCC(=O)O)cc3)sc2c1,-,.,.,.
COC(=O)C1=C(C)NC(C)=C(C(=O)OC)C1c1ccccc1[N+](=O)[O-],-,-,79.2!,-
CCN(Cc1ccccc1)C(=O)C1C(=O)CC(C)(C)C(C(=O)OC)C1=O (stereo not given),-,-,-,-
CCCc1nnc(CSc2nc3ccccc3o2)o1,-,-,-,-
O=C(Cn1cnc2ccccc21)NC1CCCC1,-,33,-,-
O=C(Sc1ccc(C(F)(F)F)cn1)c1csc(C2COc3ccccc3O2)n1 (stereo not given),-,-,70.7,-
Cc1c(C(=O)N2CCOCC2)oc2c1-c1nn(CC(=O)NCc3cccc(F)c3)cc1CC2,.,.,.,84
Cc1ccc(-c2nc(SCC(=O)c3ccc(Cl)cc3)n[nH]2)cc1,-,.,.,.
COc1cccc(N2C(=O)CC(n3nc(Nc4cccc(C)c4)sc3=S)C2=O)c1 (stereo not given),-,-,99,-
SMILES,AID504770,MenB inh,Mtb MbtI inh,PV pol inh
CCCn1c(=S)[nH]c2ccccc21,-,-,86!,-
O=C(CCc1nc2sc3c(c2c(=O)[nH]1)CCCC3)N1CCCCC1,-,.,.,.
CCN(CC)CCNC(=O)c1cc2c(-c3cccc(OC)c3)nn(C)c2s1,.,.,.,83.0
O=C(c1ccc(F)cc1)N1CCc2ccccc2C1,-,-,.,85.0
NS(=O)(=O)c1cccc(S(=O)(=O)c2ccc(Cl)c(Cl)c2)c1,-,-,67.0,-
O=C(CSc1nnc(-c2ccco2)o1)NC(c1ccccc1)c1ccccc1,-,-,-,-
COc1ccc(CCN2C(=O)C=CC2=O)cc1,-,.,93,-
Cc1ccc(-c2nc(I)ccc2O)cc1,-,38.6,-,-
CN1CCN(c2ccc(Nc3ccnc4cc(Cl)ccc34)cc2Cl)CC1,-,-,.,89
S=c1[nH]c2ccccc2n1CCc1ccccc1,-,-,81,67
Cc1noc(C)c1CSc1ccccc1C(=O)NC(C)c1ccc2c(c1)OCCO2 (stereo not given),-,-,89,-
CC1C(=O)OC2(c3ccc(Br)cc3)C(C)C(=O)OC12 (stereo not given),-,.,-,.
CC(C)n1c(=S)[nH]c2c1c(=O)[nH]c(=O)n2C,-,-,101.6!,-
CC(C)c1ccccc1OCC(O)CN1CCCCC1 (stereo not given),-,.,.,.
CC12COC3(C(=O)Nc4ccccc4)CC1CCC32C (stereo not given),-,58,-,-
O=C(O)c1ccc(C2Nc3ccccc3C3C=CCC32)cc1 (stereo not given),-,-,.,59
Clc1nsc2ccccc12,-,-,-,.
O=C(CSc1ccccn1)c1ccc(F)cc1,-,-,86.0,-
CN(C)C(CNC(=O)c1ccccn1)c1ccco1 (stereo not given),-,-,-,-
Cc1[nH]n(-c2ccccc2)c(=O)c1N=O,-,-,-,-
N=C(N)Cc1c(Cl)cccc1Cl,-,.,.,.
Cc1cccc(C)c1NC(=O)C(NC(=O)CC1NC(=O)NC1=O)c1ccccc1 (stereo not given),-,-,-,-
Cc1cc(Cl)cc(C)c1OCC1COS(=O)O1 (stereo not given),-,-,-,82
CCOc1ccc(CN2CCc3nc(N4CCN(c5ccccn5)CC4)ncc3C2)cc1OC,.,.,.,13
COC(=O)c1ccc2c(=O)n(CCO)c(SCCOc3ccc(Br)cc3)nc2c1,-,-,-,-
SMILES,AID504770,MenB inh,Mtb MbtI inh,PV pol inh
COc1ccc(O)c(C=Nc2cc(C)ccn2)c1,-,.,.,.
O=C(CC(c1ccccc1)c1ccccc1)c1nnc(-c2ccccc2)o1,-,-,-,-
COc1cc(Cl)c(NS(=O)(=O)c2ccc(-c3cnc(C4CC4)o3)cc2)c(OC)c1,.,.,.,87
O=C(Cc1ccccc1)Nc1sc2c(c1C(=O)Nc1ccccc1Cl)CCCC2,.,.,.,85
Cn1cnc(S(=O)(=O)N(Cc2ccccc2)Cc2ccccc2N2CCC(C(=O)O)CC2)c1,-,-,-,86.0
O=C(c1cc(=O)[nH]c2ccccc12)N1CCCc2ccccc21,-,-,-,.
Cc1ccc(NCCNc2ccc(C)cc2C)c(C)c1,-,-,-,-
Cc1ccc(-c2csc(-c3nnn(-c4ccc(C)c(C)c4)c3N)n2)cc1,-,-,-,27.0
O=C(NC(Cc1ccccc1)C(=O)OCc1ccccc1)c1cccs1 (stereo not given),-,.,-,-
CCC(c1n[nH]c(=S)o1)N(C)C (stereo not given),-,-,84,89
COc1ccccc1-n1cnnc1SCc1ccc(C)cc1,-,-,-,-
CCCCCCCc1c(C)[nH][nH]c1=O,-,-,-,-
Oc1c(C(c2ccc(C(F)(F)F)cc2)N2CCOCC2)ccc2cccnc12 (stereo not given),-,-,64,-
O=C(COC(=O)c1ccccc1NCc1ccco1)c1ccc2[nH]c(=O)[nH]c2c1,-,-,-,44.0
O=C1/C(=C\c2ccccn2)SC(=S)N1CCc1ccc(Cl)cc1,-,.,.,.
COc1ccc(C2=C(C)C(=O)N(Cc3ccc(C(=O)Nc4cccc(F)c4)cc3)S2(=O)=O)cc1,.,.,.,-
CC(C)N(C(=O)CSc1n[nH]c(-c2cccs2)n1)C(C)C,-4,-,-,-
CCOc1ccccc1NC(=O)CS,-,-,83,-
Cc1ccc(-c2cn3c4ccccc4nc3n2CCCN2CCCCC2)cc1,-,-,.,90
COc1ccc(N2CCN(CCN3CCCCC3)CC2)cc1,-,-,-,-
CN1C(=O)Cc2cc(S(=O)(=O)CCC(=O)Nc3ccccc3)ccc21,.,.,.,-22
CCN1CCC(=NNC(=O)COc2ccc(Cl)cc2Cl)CC1,-,-,-,-
O=C(CC1OC(=O)c2ccccc21)c1ccc(Cl)s1 (stereo not given),-,-,-,85
Cc1cccc(NC(=S)Nn2c(O)c(C)sc2=S)c1,-,-,93.2,-
c1ccc(-c2csc(NC3CCCCC3)n2)cc1,-,-,-,84.0

# Screening data (PubChem BioAssay)
